Reference: PubChem BioAssay AID463173 (ICCB-Longwood Screening Facility, Harvard Medical School, 2010)
The whole screen tested about 52,000 compounds, of which about 4,300 (8.3%) were called active. Cut-off read from the data, not from the text of the source: active = survival mostly below about 52% (no sharp cut-off); inactive = mostly above about 56%. For the sample, actives were picked, then their nearest neighbours and some compounds at random.

tested on: DeltatarO mutant; experiment: S. aureus survival, RN4220 and DeltatarO strains – OD600, teichoic acid synthesis inhibitors, primary screen (AID 463173); settings: S. aureus RN4220 wild type/DeltatarO growth, OD600, 18 h, active compounds read low, screened at 18.75 µg/mL (by protocol)

| Compound | survival |
| --- | --- |
| Fc1ccc(-c2noc3ncnc(NC4CCCCC4)c23)cc1 | 67% (inactive) |
| O=C(COc1ccc([N+](=O)[O-])cc1)N1CCC(c2nc3ccccc3s2)CC1 | 82% (inactive) |
| CC(C)(Oc1ccc(Cl)cc1)C(=O)Nc1ccc(-c2nc3ncccc3o2)cc1 | 52% (inactive) |
| CCOc1ccc(-c2cc(C(=O)NCc3ccccc3)c3c(-c4ccc(CC)cc4)[nH]nc3n2)cc1 | 47% (active) |
| CCOc1ccc(CNS(=O)(=O)c2c(C(=O)N3CCC(C)CC3)c(C)n(C)c2C)cc1OC | 81% (inactive) |
| C#CCn1c(O)c(N=NC(=O)c2ccccc2-n2cccc2)c2ccccc21 | 60% (inactive) |
| CCOc1ccc(CNC(=O)c2ccc3c(c2)nc2n3CCOC2)cc1OC | 6% (active) |
| CC1(C)CC2CC(C)(CN2C(=O)c2cc(-c3ccccc3)on2)C1 (stereo unspecified) | 99% (inactive) |
| CCCCOC(=O)c1cccc(NC(=O)c2cc3ccccc3o2)c1 | 1% (active) |
| O=C(c1ccccc1)n1nc(-c2ccco2)nc1NCc1cccs1 | 81% (inactive) |
| Cc1c(-c2ccc(Cl)cc2)c(=O)oc2c(CN3CCOCC3)c(O)ccc12 | 82% (inactive) |
| CCOc1ccc(NC(=O)CCc2c(C)nc3cc(-c4ccc(Cl)cc4)nn3c2C)cc1 | 35% (active) |
| CCn1c(=O)n(CC2CCC(C(=O)NC(C)C)CC2)c(=O)c2sccc21 (stereo unspecified) | 85% (inactive) |
| CCCS(=O)(=O)Nc1cc(-c2cn3ccc(C)cc3n2)ccc1C | 78% (inactive) |
| O=C(Oc1ccccc1-c1nc(-c2ccccc2)no1)c1ccccc1 | 85% (inactive) |
| Cc1nc(Oc2ccccc2C)c2oc3ccccc3c2n1 | 101% (inactive) |
| N#CSc1ccc(NCCO)cc1C(F)(F)F | 95% (inactive) |
| O=C(CSc1oc(-c2ccccc2)nc1S(=O)(=O)c1ccccc1)c1ccccc1 | 148% (inactive) |
| CC1CCc2c(sc(NC(=S)NC(=O)c3ccn(C)n3)c2C(N)=O)C1 (stereo unspecified) | 99% (inactive) |
| COc1ccc(NC(=O)c2ccc3c(=O)n4nc(Nc5cccc(Cl)c5C)sc4nc3c2)cc1 | 67% (inactive) |
| COc1cc(Cl)c(C)cc1NC(=O)c1cc2c(s1)-c1c(C)cccc1OC2 | 90% (inactive) |
| COc1ccc(NC(=O)C2=C(C)Nc3nc(SCc4ccccc4)nn3C2c2cc(OC)ccc2OC)cc1 (stereo unspecified) | 78% (inactive) |
| Cc1cc(C)cc(-n2nnc(-c3nsc(NC(=O)c4ccccc4Cl)n3)c2C)c1 | 64% (inactive) |
| Cc1nc2nc(NCc3ccc(Br)cc3)[nH]n2c(=O)c1Cc1ccccc1 | 39% (active) |
| CCCC1=Nc2cc(C(=O)NC3CCCC3)ccc2Sc2ccc(C)cc21 | 46% (active) |
| CC1CCC(NC(=O)C2(C)Cc3ccccc3C(=O)N2Cc2ccccc2Cl)CC1 (stereo unspecified) | 48% (inactive) |
